Screens (PubChem)
Hedgehog inh: Hedgehog pathway signaling inhibitors, primary screen, luminescence, Shh-LIGHT2 cells, Gli-luciferase. Shh-LIGHT2 Gli-luciferase reporter, 30 h. inhibition, % (no concentration beside the values). hit rate 2.1% among 22,000;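 active = mean inhibition across valid replicates above about 65%, limit read from the data; inconclusive = mean under the limit, yet half or more replicates past it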;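 also: pathway switched on by Shh-conditioned medium diluted 1 in 25 in low serum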
PD-1 reversal: activators reversing PD-1 mediated T-cell inhibition, primary screen, luminescence, primary human CD4 T cells, PD-L1 beads. AID 2316, 2010. activation, % (test concentration not listed). 29,000 tested, under 10 active. CellTiter-Glo 96 h; call rule not given here
NOMO-1 viab: NOMO-1 AML cell viability reduction, primary screen, STK33 inhibitor project, CellTiter-Glo luminescence. NOMO-1 AML viability, 72 h. inhibition, % (test concentration not listed). hit rate 7.5% among 37,000. AID 2330, 2010; in the data active = inhibition above about 80%; inconclusive = no clear call, values can overlap the other calls
MITF inhib: inhibitors of MITF, primary screen, MITF inhibitor project, cell-based, luminescence | TRPM1 promoter luciferase, 24 h | inhibition, % (no concentration beside the values) | hit rate 0.28% among 37,000; in the data active = inhibition above about 85%; inconclusive = no clear call, values can overlap the other calls; inactive = below about 68%;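 also: human melanocyte line stably carrying TRPM1 promoter luciferase reporter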
Each line names hits and unclear results; the compound was inactive in the other large screens. Shown are actives, neighbours in structure and some others; about 7.8% of the full set was active somewhere.

O=C(Cn1cnc2scc(-c3cccc([N+](=O)[O-])c3)c2c1=O)Nc1ccc(F)c(Cl)c1	none (no result: Hedgehog inh)
CCOC(=O)Cn1c(-c2cccnc2)nc(-c2ccccc2)c1-c1ccccc1	NOMO-1 viab 115
COC(=O)c1ccc(CSc2n[nH]c(-c3ccccc3OC)n2)o1	NOMO-1 viab 114 (no result: Hedgehog inh, PD-1 reversal)
O=C(Nc1ccccc1C(=O)NCCOc1ccccc1)c1ccc(Cl)cc1	none (no result: Hedgehog inh)
CC(C)S(=O)(=O)/C(C#N)=C/Nc1ncccn1	none
C[C@@H]1CCCCO[C@@H](CN(C)Cc2ccc(C(F)(F)F)cc2)[C@@H](C)CN([C@H](C)CO)C(=O)c2cc(NC(=O)Nc3ccc(C(F)(F)F)cc3)ccc2O1	NOMO-1 viab 107
C[C@@H]1CCCCO[C@H](CN(C)Cc2ccc(C(F)(F)F)cc2)[C@@H](C)CN([C@H](C)CO)C(=O)c2cc(NS(=O)(=O)c3ccccc3)ccc2O1	NOMO-1 viab 95 (no result: PD-1 reversal)
Cc1ccc(S(=O)(=O)Nc2cccc3c2O[C@@H](CN(C)C(=O)NC2CCCCC2)[C@@H](C)CN([C@H](C)CO)C3=O)cc1	Hedgehog inh inconclusive, NOMO-1 viab 100
O=C(Oc1cccc(OC(=O)c2ccccc2F)c1)c1ccccc1F	none (no result: Hedgehog inh)
COc1ccc(OCc2ncc(-c3ccc4c(c3)OCCCO4)s2)cc1	none
Cc1ccc(S(=O)(=O)Nc2cccc3c2O[C@@H](CN(C)CC2CCCCC2)[C@@H](C)CN([C@H](C)CO)C3=O)cc1	Hedgehog inh 88
Cc1cccc(NC(c2ccccc2)c2ccc3ccc(C)nc3c2O)n1 (configuration not stated)	NOMO-1 viab 102 (no result: Hedgehog inh, PD-1 reversal)
Cc1ccc(NC(=O)c2ccc(-n3nc(C(F)(F)F)c4c3-c3ccoc3CC4)cc2)cc1	none (no result: Hedgehog inh)
CCNS(=O)(=O)c1cc(-c2nnc(Nc3ccc(F)cc3)c3ccccc23)ccc1C	NOMO-1 viab inconclusive
COc1ccc(NC(=O)CN(c2ccc(F)c(Cl)c2)S(C)(=O)=O)cc1Cl	none (no result: Hedgehog inh)
COc1ccc(NC(=O)c2ccco2)cc1NC(=O)COc1cc(C)c(Cl)c(C)c1	NOMO-1 viab 96 (no result: Hedgehog inh)
CC(CNc1ccccc1)C(=Nc1ccccc1)Nc1ccccc1 (configuration not stated)	NOMO-1 viab 119
CSc1sc(C#N)c(C)c1C(=O)/C=C/N(C)C	none
COC(=O)c1cc(NC(=O)CSc2nc(C)cc(C)n2)cc(C(=O)OC)c1	NOMO-1 viab 113.8 (no result: Hedgehog inh)
CCc1ccc(OCCCn2cc(/C=C3/C(=N)N4C=CSC4=NC3=O)c3ccccc32)cc1	none
COc1ccc(-n2c(-c3cccc(OC)c3)csc2=NCc2cccnc2)cc1	Hedgehog inh 71
COc1ccc(-c2cc(C(F)(F)F)nc(SCC(=O)N(C)c3ccccc3)n2)cc1OC	none (no result: Hedgehog inh)
Cc1ccc(NC(=O)c2ccc(OC(C)C(=O)Nc3ccccc3)cc2)cc1 (configuration not stated)	none (no result: Hedgehog inh, PD-1 reversal)
C[C@H](CO)N1C[C@H](C)[C@H](CN(C)Cc2ccc(C(=O)O)cc2)Oc2ccc(NC(=O)Nc3ccc(C(F)(F)F)cc3)cc2CC1=O	none
CC1=C(C#N)C(C(F)(F)F)(C(F)(F)F)N=C(C2CCCCC2)N1	Hedgehog inh 105, NOMO-1 viab 141
C[C@@H]1CCCCO[C@H](CN(C)Cc2ccc(C(F)(F)F)cc2)[C@@H](C)CN([C@H](C)CO)C(=O)c2cc(NS(=O)(=O)c3ccc(F)cc3)ccc2O1	NOMO-1 viab 100 (no result: PD-1 reversal)
C[C@H](CO)N1C[C@H](C)[C@H](CN(C)Cc2ccc(-c3ccccc3)cc2)Oc2ccc(NC(=O)Nc3cccc4ccccc34)cc2CC1=O	none (no result: Hedgehog inh)
C[C@H]1CN([C@@H](C)CO)C(=O)c2cc(NC(=O)Nc3ccc(C(F)(F)F)cc3)ccc2O[C@@H]1CN(C)Cc1ccc(-c2ccccc2)cc1	NOMO-1 viab 107.5 (no result: Hedgehog inh)
Cc1ccc(-c2nc3ccccc3s2)cc1NC(=O)COc1cccc(C)c1C	NOMO-1 viab 89 (no result: Hedgehog inh)
C[C@@H]1CN([C@H](C)CO)C(=O)Cc2cc(NC(=O)CCCCCC(=O)Nc3ccccc3N)ccc2O[C@@H]1CN(C)C(=O)Nc1ccc(C(F)(F)F)cc1	none (no result: Hedgehog inh)
C[C@H](CO)N1C[C@H](C)[C@@H](CN(C)Cc2ccncc2)Oc2c(NC(=O)c3cnccn3)cccc2C1=O	Hedgehog inh 70 (no result: PD-1 reversal)
O=C(CC1(O)C(=O)N(Cc2ccccc2)c2ccc(Br)cc21)c1ccccc1[N+](=O)[O-] (configuration not stated)	NOMO-1 viab 100 (no result: Hedgehog inh)
CCOC(=O)CC(Sc1ccccc1N)c1cc(OC)c(OC)c(OC)c1 (configuration not stated)	none
COc1cc(NC(=O)COc2ccc(Cl)cc2)c(C(=O)O)cc1OC	none (no result: Hedgehog inh)
O=c1oc(-c2ccccn2)nc2ccccc12	none
C[C@H]1CN([C@@H](C)CO)C(=O)c2cc(NC(=O)Cc3cn(C)c4ccccc34)ccc2O[C@H]1CN(C)Cc1ccncc1	none
COc1ccc(OC)c(NC(=O)Cn2cnc3sc(C)c(-c4ccc(Cl)cc4)c3c2=O)c1	none (no result: Hedgehog inh, PD-1 reversal)
CC(C)=CCC/C(C)=C/CC(O)/C(C)=C/Cc1cc(C(=O)O)ccc1O (configuration not stated)	none
C[C@H](CO)N1C[C@H](C)[C@H](CN(C)Cc2ccc(Oc3ccccc3)cc2)Oc2ccc(N(C)C)cc2CC1=O	none
C[C@@H]1CCCCO[C@@H](CN(C)Cc2ccncc2)[C@@H](C)CN([C@H](C)CO)C(=O)c2cc(NS(=O)(=O)c3ccc(Cl)cc3)ccc2O1	none (no result: Hedgehog inh)
COc1ccc(OCC(O)CNC(C)(C)C)cc1 (configuration not stated)	none
CC1=N/C(=C\c2sccc2C)C(=O)O1	NOMO-1 viab inconclusive
C[C@@H]1CN([C@@H](C)CO)C(=O)Cc2cc(N(C)C)ccc2O[C@@H]1CN(C)Cc1ccc(Cl)c(Cl)c1	NOMO-1 viab 127
C[C@@H]1CN([C@H](C)CO)C(=O)Cc2cc(N(C)C)ccc2O[C@H]1CN(C)Cc1ccc(Oc2ccccc2)cc1	NOMO-1 viab 110
COC(=O)c1c(C)oc2ccc(N(C(=O)c3ccncc3)S(=O)(=O)c3ccc(OC)cc3)cc12	NOMO-1 viab 111 (no result: Hedgehog inh)
C[C@H](CO)N1C[C@H](C)[C@H](CN(C)Cc2ccc3c(c2)OCO3)Oc2ccc(NC(=O)Nc3ccccc3)cc2C1=O	NOMO-1 viab 93.7 (no result: Hedgehog inh)
Cc1cccc(-n2ncc3ccccc3c2=O)c1	none
COC(=O)c1cc(-c2ccccc2)sc1NC(=O)c1cnccn1	none (no result: Hedgehog inh)
